As usually defined, the AC50 is the concentration giving half of the maximal activity seen.

Experiment [1] is described as follows: ATG_PBREM_CIS: Attagene CIS-FACTORIAL HepG2 Assay for human Phenobarbital-responsive Enhancer Module (PBREM) (AID 2282955). The settings on record: HepG2 PBREM cis-reporter, Attagene multiplexed transcription; actives raise or lower the signal. In outline: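 Endogenous transcription factors in human liver HepG2 cells drive a PBREM cis-element reporter, whose transcript level after 24 h treatment is quantified by RT-PCR with capillary electrophoresis; activity fitted in both directions against DMSO.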

For experiment [2], the target named is Paired box protein Pax-6 (Homo sapiens) (UniProt P26367). The experiment in a line: ATG_Pax6_CIS: Attagene CIS-FACTORIAL HepG2 Assay for human Paired Box 6 (PAX6) (AID 2282956). The settings on record: HepG2 CIS-FACTORIAL PAX6 reporter transcription, RNA readout; actives raise or lower the signal. In a few lines:
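Transient MRTU transfection of HepG2 → compound exposure 24 h → TriZol RNA, oligo(dT) RT → PCR, 6-FAM primer extension, HpaI cut → capillary electrophoresis; activity fitted both directions against DMSO.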

Experiment [3] in a line: ATG_PXRE_CIS: Attagene CIS-FACTORIAL HepG2 Assay for human Pregnane X Receptor Element (PXRE) (AID 2282957). The settings on record: HepG2 Attagene CIS-FACTORIAL PXRE reporter, mRNA; actives raise or lower the signal. In outline:
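Cells: HepG2, transiently transfected reporter units under cis promoter control. Exposure: 24 h. Detection: reporter mRNA via RT-PCR/CE fluorescence; bidirectional fitting, DMSO-referenced.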

Experiment [4] can be described thus: ATG_PPRE_CIS: Attagene CIS-FACTORIAL HepG2 Assay for human Peroxisome Proliferator-activated Response Element (PPRE) (AID 2282958). Conditions: HepG2 PPRE cis-element reporter, Attagene transcription factor profiling; actives raise or lower the signal. In outline:
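HepG2, transient MRTU transfection (cis promoter elements, endogenous TFs). 24 h dosing. RNA → oligo(dT) RT → PCR → 6-FAM primer extension → HpaI digest → CE. Bidirectional fit vs DMSO.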

The nature of experiment [5]: ATG_RORE_CIS: Attagene CIS-FACTORIAL HepG2 Assay for human RAR-related Orphan Receptor Element (RORE) (AID 2282959). Conditions: HepG2 Attagene cis-factorial RORE reporter, mRNA; actives raise or lower the signal. In outline:
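Transient MRTU transfection of human HepG2 liver cells (FuGene 6); 24 h compound exposure; TriZol RNA, oligo(dT) RT, PCR, FAM labeling, HpaI cut, CE fragment analysis. DMSO = negative control/baseline.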

A short description of experiment [6]: ATG_Sox_CIS: Attagene CIS-FACTORIAL HepG2 Assay for human SRY-box transcription factor (SOX) (AID 2282960). The settings on record: HepG2 Attagene cis-factorial SOX reporter, mRNA; actives raise or lower the signal. In a few lines:
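Endogenous factor activity in human liver HepG2 cells carrying transfected cis-regulated reporter units. RNA taken 24 h post-dose, reverse-transcribed, PCR-amplified and sized by capillary electrophoresis. Gain or loss of signal fitted relative to DMSO.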

The target in experiment [7] is Transcription factor Sp1 (Homo sapiens) (UniProt P08047). The experiment in a line: ATG_Sp1_CIS: Attagene CIS-FACTORIAL HepG2 Assay for human Specificity Protein 1 (Sp1) (AID 2282961). Conditions: HepG2 Sp1 cis-reporter transcription, actives raise or lower the signal. In a few lines: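 Transient MRTU-transfected HepG2, 24 h compound exposure. Total RNA → oligo(dT) RT → PCR of reporter → 6-FAM primer extension → HpaI digest → CE. Endpoint fitted both directions vs DMSO.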
Transcription factor Sp1 (Homo sapiens), sequence (P08047 whole entry, looked up): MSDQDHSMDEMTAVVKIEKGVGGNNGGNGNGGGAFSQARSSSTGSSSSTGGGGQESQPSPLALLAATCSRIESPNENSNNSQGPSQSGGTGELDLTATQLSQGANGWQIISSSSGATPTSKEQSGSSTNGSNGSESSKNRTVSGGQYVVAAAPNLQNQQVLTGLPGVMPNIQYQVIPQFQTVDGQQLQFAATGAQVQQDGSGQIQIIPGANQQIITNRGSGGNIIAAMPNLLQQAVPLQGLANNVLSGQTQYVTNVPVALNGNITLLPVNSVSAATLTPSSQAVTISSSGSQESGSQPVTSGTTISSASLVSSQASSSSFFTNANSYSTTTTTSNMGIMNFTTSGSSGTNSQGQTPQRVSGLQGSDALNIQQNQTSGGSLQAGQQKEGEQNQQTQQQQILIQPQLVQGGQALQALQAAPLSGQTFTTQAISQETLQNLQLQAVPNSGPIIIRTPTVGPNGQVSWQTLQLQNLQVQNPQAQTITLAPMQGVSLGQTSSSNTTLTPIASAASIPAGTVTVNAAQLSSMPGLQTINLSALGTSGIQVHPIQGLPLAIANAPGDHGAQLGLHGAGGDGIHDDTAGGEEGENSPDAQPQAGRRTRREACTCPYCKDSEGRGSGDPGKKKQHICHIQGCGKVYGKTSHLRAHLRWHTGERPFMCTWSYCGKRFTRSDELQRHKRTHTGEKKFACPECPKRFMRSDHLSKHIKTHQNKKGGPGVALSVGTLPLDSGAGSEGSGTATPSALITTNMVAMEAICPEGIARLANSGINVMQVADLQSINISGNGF

The nature of experiment [8]: ATG_SREBP_CIS: Attagene CIS-FACTORIAL HepG2 Assay for human Sterol Regulatory Element Binding (SREBP) (AID 2282962). The settings on record: HepG2 Attagene cis-factorial SREBP reporter, mRNA; actives raise or lower the signal. In a few lines:
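Transfected HepG2 (cis-regulated reporter library, endogenous TFs) → compound 24 h → total RNA → oligo(dT) RT → reporter-specific PCR → FAM primer extension, HpaI cut → CE fluorescence. Fit bidirectional vs DMSO.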

Experiment [9] has as its target Signal transducer and activator of transcription 3 (Homo sapiens) (UniProt P40763). The experiment can be described thus: ATG_STAT3_CIS: Attagene CIS-FACTORIAL HepG2 Assay for human Signal Transducer and Activator of Transcription 3 (STAT3) (AID 2282963). The settings on record: HepG2, Attagene cis-factorial STAT3 reporter transcription; actives raise or lower the signal. In outline: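 Transcript-level reporter assay. HepG2 transient MRTU transfection, 24 h exposure, fluorescence detection after RT-PCR and CE; DMSO baseline.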

Experiment [10] in a line: ATG_TA_CIS: Attagene CIS-FACTORIAL HepG2 Assay for human TA Basal Promoter (AID 2282964). Conditions: HepG2 Attagene CIS-factorial TA basal promoter reporter; actives raise or lower the signal. In a few lines: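 Background internal-marker endpoint from a 52-component HepG2 cis-reporter panel. Cells treated 24 h; reporter transcripts quantified via RT-PCR and CE fluorescence against DMSO baseline.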

Experiment [11] can be described thus: ATG_TCF_b_cat_CIS: Attagene CIS-FACTORIAL HepG2 Assay for human T-Cell-Factor with beta-catenin (TCF/b-cat) (AID 2282965). The settings on record: HepG2 TCF/beta-catenin cis-reporter transcription, actives raise or lower the signal. In a few lines:
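HepG2 cells transiently transfected with multiple cis-promoter-regulated reporter transcription units, so endogenous transcription factor activity is measured. Reporter mRNA read 24 hours after dosing by RT-PCR, fluorescent labelling and capillary electrophoresis; bidirectional fitting against DMSO.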

Experiment [12] is described as follows: ATG_TAL_CIS: Attagene CIS-FACTORIAL HepG2 Assay for human TAL Basal Promoter (AID 2282966).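 Also: background control endpoint measuring basal TAL promoter reporter mRNA not a specific factor.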 Conditions: HepG2 Attagene cis-factorial TAL promoter reporter; actives raise or lower the signal. In outline: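 RT-PCR plus capillary electrophoresis quantifies reporter mRNA induction in transiently transfected HepG2 cells after 24 h chemical treatment. DMSO serves as negative control and baseline for bidirectional fitting.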

A short description of experiment [13]: ATG_TGFb_CIS: Attagene CIS-FACTORIAL HepG2 Assay for human Transforming Growth Factor (TGF) (AID 2282967). Conditions: HepG2 Attagene CIS TGFb reporter, mRNA transcription; actives raise or lower the signal. In outline:
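Liver HepG2 line, cis-factorial reporter panel, 24 h dosing. Quantitation: RT-PCR products labeled with 6-FAM, cut with HpaI, resolved by capillary electrophoresis; DMSO-referenced bidirectional analysis.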

Experiment [14] is described as follows: ATG_VDRE_CIS: Attagene CIS-FACTORIAL HepG2 Assay for human Vitamin D Receptor Element (VDRE) (AID 2282968). The settings on record: HepG2 VDRE cis-reporter transcription, actives raise or lower the signal. In outline:
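RT-PCR/CE readout of reporter mRNA; HepG2, transient transfection, 24 h dosing; DMSO baseline; bidirectional analysis.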

The target of experiment [15] is Nuclear receptor subfamily 1 group I member 3 (Homo sapiens) (UniProt Q14994). The experiment can be described thus: ATG_CAR_TRANS: Attagene TRANS-FACTORIAL HepG2 Assay for human Constitutive Androstane Receptor (CAR) (AID 2282969; active = hit-call score of the fitted dose curve at least 0.9, where 1 is the maximum;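 also: activators raise reporter mRNA above DMSO so AC50 marks induction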). Conditions: HepG2 Attagene TRANS-FACTORIAL CAR reporter. In a few lines:
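HepG2 cells transiently transfected with multiplexed GAL4-UAS reporter units expressing chimeric NR-Gal4 proteins; compound exposure 24 h. Reporter mRNA measured by RT-PCR, 6-FAM labelling, HpaI digestion and capillary electrophoresis; gain-of-signal fitted against DMSO baseline.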

Experiment [16] concerns the target Estrogen receptor (Homo sapiens) (UniProt P03372). The experiment can be described thus: ATG_ERa_TRANS: Attagene TRANS-FACTORIAL HepG2 Assay for human Estrogen Receptor alpha (ERa) (AID 2282970; active = hit-call score of the fitted dose curve at least 0.9, where 1 is the maximum). Conditions: HepG2 Attagene TRANS ERa GAL4 reporter, mRNA. In a few lines: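 Cells: HepG2, transiently transfected. Construct: GAL4-UAS reporter units regulated by exogenous NR-Gal4 chimeras. Time: 24 h. Detection: reporter mRNA by RT-PCR, capillary electrophoresis, fluorescence. Baseline: DMSO, upward fitting.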

Experiment [17] deals with Steroid hormone receptor ERR1 (Homo sapiens) (UniProt P11474). The experiment in a line: ATG_ERRa_TRANS: Attagene TRANS-FACTORIAL HepG2 Assay for human Estrogen-Related Receptor alpha (ERRa) (AID 2282971; active = hit-call score of the fitted dose curve at least 0.9, where 1 is the maximum). Conditions: HepG2 Attagene TRANS reporter, ERRa transactivation. In a few lines:
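Reporter transcripts from ERRa-Gal4 chimera activity measured in transiently transfected human HepG2 cells 24 hours after dosing, using RT-PCR with 6-FAM primer extension, HpaI digestion and capillary electrophoresis; DMSO is baseline.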

Experiment [18] has as its target X-box-binding protein 1 (Homo sapiens) (UniProt P17861). The experiment in a line: ATG_Xbp1_CIS: Attagene CIS-FACTORIAL HepG2 Assay for human X-box Binding Protein 1 (XBP1) (AID 2282972). The settings on record: HepG2 XBP1 cis-element reporter, Attagene multiplex; actives raise or lower the signal. In outline: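 HepG2, transient MRTU transfection (cis-promoter driven), 24 h compound exposure. Total RNA → oligo(dT) RT → PCR → 6-FAM labeling → HpaI cut → CE. Bidirectional fit vs DMSO.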

Experiment [19] is described as follows: ATG_M_19_TRANS: Attagene TRANS-FACTORIAL HepG2 Assay for M19 Transcription Factor (Internal Marker) (AID 2282974; active = hit-call score of the fitted dose curve at least 0.9, where 1 is the maximum). The settings on record: HepG2 Attagene TRANS-FACTORIAL M19 internal marker reporter. In outline: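 Fluorescence of 6-FAM-labelled reporter cDNA fragments, separated by capillary electrophoresis, served as the readout. These derived from HepG2 cells carrying transfected GAL4-UAS reporter units after 24 h dosing, with DMSO as negative control.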

Experiment [20] deals with Androgen receptor (Homo sapiens) (UniProt P10275). The experiment can be described thus: ATG_AR_TRANS: Attagene TRANS-FACTORIAL HepG2 Assay for human Androgen Receptor (AR) (AID 2282973; active = hit-call score of the fitted dose curve at least 0.9, where 1 is the maximum). The settings on record: HepG2 Attagene TRANS-FACTORIAL AR reporter transcription. In a few lines: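 Transcriptional activity of an exogenous AR–Gal4 fusion read as GAL4-UAS reporter transcript levels in transfected human HepG2 cells after 24 h dosing. Detection via RT-PCR, 6-FAM labelling, HpaI digest and capillary electrophoresis; increase over DMSO baseline.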
Androgen receptor (Homo sapiens), sequence (P10275 whole entry, looked up, the tested form may be a part): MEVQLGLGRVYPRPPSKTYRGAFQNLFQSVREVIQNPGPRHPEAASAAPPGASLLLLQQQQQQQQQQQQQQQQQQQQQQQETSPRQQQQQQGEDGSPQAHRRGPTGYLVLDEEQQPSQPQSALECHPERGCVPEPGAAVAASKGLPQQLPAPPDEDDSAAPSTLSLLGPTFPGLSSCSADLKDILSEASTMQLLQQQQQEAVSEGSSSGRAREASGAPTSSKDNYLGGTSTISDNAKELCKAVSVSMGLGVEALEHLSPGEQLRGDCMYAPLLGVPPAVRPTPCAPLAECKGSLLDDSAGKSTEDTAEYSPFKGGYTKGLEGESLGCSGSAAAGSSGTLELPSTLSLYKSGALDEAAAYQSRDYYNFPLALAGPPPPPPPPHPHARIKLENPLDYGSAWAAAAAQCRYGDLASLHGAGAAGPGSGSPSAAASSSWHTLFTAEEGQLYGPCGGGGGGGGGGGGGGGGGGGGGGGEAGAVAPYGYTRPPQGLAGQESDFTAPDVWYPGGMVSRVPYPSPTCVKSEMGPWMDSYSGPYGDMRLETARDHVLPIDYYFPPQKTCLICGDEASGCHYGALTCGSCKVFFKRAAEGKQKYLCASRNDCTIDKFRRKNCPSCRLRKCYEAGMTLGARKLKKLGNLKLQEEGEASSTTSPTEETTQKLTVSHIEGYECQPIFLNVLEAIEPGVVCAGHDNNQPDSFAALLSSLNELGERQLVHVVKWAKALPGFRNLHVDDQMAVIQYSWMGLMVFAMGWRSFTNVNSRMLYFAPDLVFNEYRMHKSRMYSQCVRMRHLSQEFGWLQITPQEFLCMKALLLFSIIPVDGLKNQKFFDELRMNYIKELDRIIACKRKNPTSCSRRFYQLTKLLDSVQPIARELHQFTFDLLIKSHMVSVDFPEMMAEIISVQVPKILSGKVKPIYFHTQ

The structures appear in SMILES notation. Where “and” joins values, the source holds several entries; their conditions need not be identical. Identical values can stand only once. Records with an inconclusive call do not appear. More than one record can exist for a structure, and the calls need not agree. Calls of active or inactive are those of the source. The calls were made as follows, unless noted: active = hit-call score of the fitted dose curve at least 0.9, where 1 is the maximum; inactive = score below 0.9.

Paired box protein Pax-6 (Homo sapiens), sequence (P26367 whole entry, looked up): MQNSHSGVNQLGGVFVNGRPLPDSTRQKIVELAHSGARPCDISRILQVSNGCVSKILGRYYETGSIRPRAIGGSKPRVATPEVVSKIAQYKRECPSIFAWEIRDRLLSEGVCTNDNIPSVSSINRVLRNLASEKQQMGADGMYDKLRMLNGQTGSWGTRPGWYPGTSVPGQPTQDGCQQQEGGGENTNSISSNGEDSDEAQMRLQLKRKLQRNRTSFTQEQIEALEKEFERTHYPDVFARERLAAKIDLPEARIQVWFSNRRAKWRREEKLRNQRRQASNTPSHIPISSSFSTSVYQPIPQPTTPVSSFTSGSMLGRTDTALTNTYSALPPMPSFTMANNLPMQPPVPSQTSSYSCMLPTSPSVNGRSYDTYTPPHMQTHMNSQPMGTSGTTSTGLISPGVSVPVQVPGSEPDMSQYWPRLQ
X-box-binding protein 1 (Homo sapiens), sequence (P17861 whole entry, looked up): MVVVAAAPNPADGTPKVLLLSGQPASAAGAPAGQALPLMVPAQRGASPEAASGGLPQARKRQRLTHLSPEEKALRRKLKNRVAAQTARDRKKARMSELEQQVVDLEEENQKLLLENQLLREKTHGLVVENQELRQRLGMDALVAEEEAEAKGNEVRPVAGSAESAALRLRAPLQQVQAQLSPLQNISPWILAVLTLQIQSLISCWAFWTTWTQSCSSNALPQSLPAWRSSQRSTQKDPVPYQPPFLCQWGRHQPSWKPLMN
Signal transducer and activator of transcription 3 (Homo sapiens), sequence (P40763 whole entry, looked up): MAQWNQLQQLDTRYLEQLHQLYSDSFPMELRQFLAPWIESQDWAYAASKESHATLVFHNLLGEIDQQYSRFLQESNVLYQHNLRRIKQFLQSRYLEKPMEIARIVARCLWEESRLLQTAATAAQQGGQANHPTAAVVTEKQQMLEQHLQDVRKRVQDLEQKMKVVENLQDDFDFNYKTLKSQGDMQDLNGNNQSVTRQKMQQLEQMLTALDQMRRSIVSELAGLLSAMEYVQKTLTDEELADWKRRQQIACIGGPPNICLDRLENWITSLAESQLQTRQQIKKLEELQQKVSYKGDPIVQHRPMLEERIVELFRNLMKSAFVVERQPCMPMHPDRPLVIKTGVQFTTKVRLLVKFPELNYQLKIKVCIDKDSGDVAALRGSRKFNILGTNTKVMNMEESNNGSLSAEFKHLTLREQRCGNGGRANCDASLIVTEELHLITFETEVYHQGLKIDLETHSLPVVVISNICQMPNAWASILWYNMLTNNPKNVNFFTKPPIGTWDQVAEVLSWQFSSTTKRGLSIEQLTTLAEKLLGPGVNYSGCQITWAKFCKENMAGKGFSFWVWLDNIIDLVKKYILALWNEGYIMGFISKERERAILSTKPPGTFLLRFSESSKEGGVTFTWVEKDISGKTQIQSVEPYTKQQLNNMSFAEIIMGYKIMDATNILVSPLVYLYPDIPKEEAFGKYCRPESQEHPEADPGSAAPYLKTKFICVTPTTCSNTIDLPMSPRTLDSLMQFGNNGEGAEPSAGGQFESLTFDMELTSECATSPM
Nuclear receptor subfamily 1 group I member 3 (Homo sapiens), sequence (Q14994 whole entry, looked up, the tested form may be a part): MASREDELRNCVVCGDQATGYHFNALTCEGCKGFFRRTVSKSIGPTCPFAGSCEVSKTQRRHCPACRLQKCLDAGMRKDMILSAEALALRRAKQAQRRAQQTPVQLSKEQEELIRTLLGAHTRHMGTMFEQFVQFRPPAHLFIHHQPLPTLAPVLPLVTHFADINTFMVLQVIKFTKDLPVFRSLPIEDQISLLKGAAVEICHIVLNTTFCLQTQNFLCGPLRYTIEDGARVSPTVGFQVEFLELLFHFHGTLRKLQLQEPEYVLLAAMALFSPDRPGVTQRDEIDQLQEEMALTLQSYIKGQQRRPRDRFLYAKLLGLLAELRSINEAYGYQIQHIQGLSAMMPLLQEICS
Estrogen receptor (Homo sapiens), sequence (P03372 whole entry, looked up, the tested form may be a part): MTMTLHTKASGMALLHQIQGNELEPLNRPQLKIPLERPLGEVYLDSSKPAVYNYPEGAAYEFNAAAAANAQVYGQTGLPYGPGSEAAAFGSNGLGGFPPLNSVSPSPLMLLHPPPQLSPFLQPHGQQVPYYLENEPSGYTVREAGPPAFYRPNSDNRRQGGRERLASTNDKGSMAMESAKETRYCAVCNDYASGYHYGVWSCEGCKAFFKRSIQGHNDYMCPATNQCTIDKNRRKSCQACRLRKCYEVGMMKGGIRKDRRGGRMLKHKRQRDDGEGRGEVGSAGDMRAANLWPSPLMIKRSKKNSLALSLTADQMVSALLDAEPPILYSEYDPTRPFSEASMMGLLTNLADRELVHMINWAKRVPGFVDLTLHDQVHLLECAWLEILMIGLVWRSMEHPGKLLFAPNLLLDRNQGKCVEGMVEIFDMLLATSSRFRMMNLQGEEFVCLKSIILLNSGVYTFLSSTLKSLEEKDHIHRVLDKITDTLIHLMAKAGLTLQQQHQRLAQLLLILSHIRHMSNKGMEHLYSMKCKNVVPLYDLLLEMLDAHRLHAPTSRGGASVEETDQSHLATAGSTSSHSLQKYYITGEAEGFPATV
Steroid hormone receptor ERR1 (Homo sapiens), sequence (P11474 whole entry, looked up, the tested form may be a part): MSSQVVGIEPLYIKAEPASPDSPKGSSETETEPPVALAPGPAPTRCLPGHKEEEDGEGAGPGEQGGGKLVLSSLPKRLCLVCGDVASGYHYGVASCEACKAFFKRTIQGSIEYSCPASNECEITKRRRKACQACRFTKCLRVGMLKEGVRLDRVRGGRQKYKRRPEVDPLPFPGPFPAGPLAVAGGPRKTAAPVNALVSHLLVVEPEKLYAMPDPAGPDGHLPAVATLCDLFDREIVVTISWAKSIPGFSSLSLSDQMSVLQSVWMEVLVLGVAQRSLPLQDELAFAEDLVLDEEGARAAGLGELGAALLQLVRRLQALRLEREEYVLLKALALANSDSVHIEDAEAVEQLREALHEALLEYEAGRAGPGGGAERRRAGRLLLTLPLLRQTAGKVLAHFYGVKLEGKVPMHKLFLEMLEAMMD

Take `CCc1nn(C)c(C(=O)NCc2ccc(C(C)(C)C)cc2)c1Cl`: the AC50 in [1] is 1.39 µM (active); in [3] it was 3.17 µM (active); in experiment [4], 462 nM (active); in [14], 1.91 µM (active); in [18] it was 0.352 µM (active). For the same compound, the outcome in [2], in experiment [5], in experiment [6], in [7], in [8] and in [9] was inactive. The compound was classed as inactive in experiment [10], in experiment [11], in [12], in experiment [13], in [15] and in [16]. Besides, the outcome in experiment [17] was inactive.
In the case of `COc1nc(C)nc(NC(=O)NS(=O)(=O)c2ccccc2Cl)n1`, the outcome in experiment [1], in experiment [2], in experiment [3], in experiment [5], in experiment [6] and in [7] was inactive. The compound was classed as inactive in experiment [8], in experiment [9], in experiment [10], in [11], in [12] and in [13]. For the same compound, the call in experiment [14], in experiment [15], in [16], in experiment [18] and in [19] was inactive. Besides, in experiment [3], the AC50 was 31.3 µM (active).
Turning to `CCOC(=O)CC(SP(=S)(OC)OC)C(=O)OCC` (centres undefined), the result in experiment [1], in experiment [2], in experiment [5], in experiment [6], in [7] and in experiment [8] was inactive. Also, the outcome in experiment [9], in experiment [10], in experiment [11], in [12], in [13] and in experiment [15] was inactive. The call in experiment [18], in experiment [20] and in [19] was inactive. The AC50 in experiment [2] is 100 µM (active); in [3] it was 2.27 µM (active) and 12.2 µM (active); in experiment [4], 83.1 µM (active) and 32.5 µM (active); in experiment [5], 150 µM (active); in [12], 0.00921 µM (active); in [14], 20.2 µM (active) and 29.4 µM (active). In addition, the AC50 in experiment [16] was 68 µM (active) and 32.4 µM (active); in [18], 100 µM (active).
